# Screening data: PubChem BioAssay, National Center for Advancing Translational Sciences (NCATS)
# RORg inh: ROR gamma (mouse) transcription inhibition; Drosophila S2 Gal4-RORgamma UAS-luciferase reporter, 20 h; AID 2551; 5.4% of 310,000 active; Potency, µM (series often up to 53.6 µM), most hits filed as inhibitors; P51450; also: nearly all actives have a fitted effect of over 60% in size
# Target sequence (P51450 whole entry, looked up, the tested form may be a part): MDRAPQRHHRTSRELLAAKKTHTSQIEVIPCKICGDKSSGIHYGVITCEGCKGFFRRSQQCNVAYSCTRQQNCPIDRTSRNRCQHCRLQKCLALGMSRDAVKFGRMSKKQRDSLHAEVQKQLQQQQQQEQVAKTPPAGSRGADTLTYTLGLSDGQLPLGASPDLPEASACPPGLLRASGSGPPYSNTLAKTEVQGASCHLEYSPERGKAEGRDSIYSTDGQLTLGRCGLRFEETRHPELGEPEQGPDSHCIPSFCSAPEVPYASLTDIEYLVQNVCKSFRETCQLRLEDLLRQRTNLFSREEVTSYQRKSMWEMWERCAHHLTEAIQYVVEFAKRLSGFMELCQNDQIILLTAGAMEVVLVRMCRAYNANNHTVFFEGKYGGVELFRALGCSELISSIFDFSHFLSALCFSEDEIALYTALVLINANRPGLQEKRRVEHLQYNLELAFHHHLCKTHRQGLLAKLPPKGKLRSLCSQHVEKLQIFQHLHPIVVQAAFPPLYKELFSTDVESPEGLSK
#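 Schneider cells (Drosophila), stable Gal4 DBD–ROR gamma + UAS-luc; 1 hr cmpd preincubation; Cu2+ induction 700 uM final; 20 hr ambient; luminescence.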
# DT40 TDP1 no CPT: qHTS for Inhibitors of human tyrosyl-DNA phosphodiesterase 1 (TDP1): qHTS in cells in absence of CPT | 15% of 420,000 active | Potency, µM (series often up to 46.2 µM), most hits filed as inhibitors | DT40 Tdp1-/- hTDP1 cells, no CPT, ATP luminescence, 48 h; also: nearly all actives have a fitted effect of over 55% in size
#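 Stably hTDP1-transfected Tdp1-null chicken DT40 cells were treated with library compounds minus camptothecin and grown for at least 48 hr at 37 °C, after which cellular ATP was quantified by luminescence.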
# ELG1 repair inh: ELG1-dependent DNA repair inhibition. HEK293T ELG1-luciferase reporter, luminescence, 16 h; DNA damage induced by 5-fluorouridine. Potency, µM (titrated, usually from 46.1 µM), most hits filed as inhibitors. 2.3% of 330,000 active; also: nearly all actives have a fitted effect of over 55% in size
#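 Cells (2,000 per well) received 5-fluorouridine plus test compound or DMSO and were incubated 16 hr at 37 °C, 5% CO2. Luciferase activity was read by luminescence 30 min after ONE-Glo addition; signal suppression marked inhibition of damage-induced ELG1 function.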
# IL-1B inflam inh: blocks inflammasome-driven IL-1 beta release. activity change, % at 57.5 µM. THP-1 LPS/ATP IL-1B secretion, AlphaLISA, 16 h; hits give low values. 4.7% of 360,000 active. AID 743279; in the data active = activity change below about -50%; inconclusive = mostly about -30% to -49%
#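 THP-1 cells pretreated 1 hr with compounds (up to 57.5 uM final), then stimulated with LPS (250 ng/mL final) plus ATP (1.25 mM final); secreted IL-1B measured by AlphaLISA after 16 hr, decreased signal indicating inhibition.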
# DT40 TDP1 CPT: growth inhibition of DT40 Tdp1-/-;hTDP1 cells with camptothecin (screen for TDP1 inhibitors) | 12% of 420,000 active | chicken DT40 Tdp1-/-;hTDP1 cells + 20 nM CPT, ATP luminescence, 48 h | Potency, µM (series often up to 46.2 µM), hits mostly inhibitors; also: nearly all actives have a fitted effect of over 55% in size
#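 Cell growth measured by CellTiter-Glo luminescence after a minimum 48 h, 37 C compound exposure with 20 nM CPT in Tdp1-knockout DT40 cells stably expressing hTDP1, seeded 400/well; qHTS titration format.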
# Gal4-VP16 FLuc: inhibits Gal4-VP16 luciferase reporter, ROR gamma counter-screen; Potency, µM (highest dose often 53.6 µM), usual class: inhibitors; Drosophila S2 Gal4-VP16 UAS-luciferase, luminescence, 20 h; 3.5% of 310,000 active;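 also: Gal4-VP16 expression switched on by copper sulfate through the metallothionein promoter; nearly all actives have a fitted effect of over 50% in size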
# Numbers stand for hits; i = inactive; ? = inconclusive; nt = not tested or not shown; [ ] = another dose, or the depositor's remark. A selection: hits, their analogues and other compounds. The true share with any hit is near 21%. Unless noted, calls follow the shape of the dose curve; as a rule, active = well fitted curve in the direction sought with a large enough effect; inconclusive = small, poorly fitted or top-dose-only effect, or another doubt; inactive = no such curve, though single readings can be large; an effect the other way counts as inactive or inconclusive.
SMILES,RORg inh,DT40 TDP1 no CPT,ELG1 repair inh,IL-1B inflam inh,DT40 TDP1 CPT,Gal4-VP16 FLuc
O=C(Nc1ccc2oc(-c3ccncc3)nc2c1)c1ccccc1,i,i,i,i,i,i[10 µM]
Cc1ccc(OC(=O)N(C)C[C@@H]2OCc3cn(nn3)CCCC(=O)N([C@@H](C)CO)C[C@H]2C)cc1,nt,?,nt,i,i,nt
O=C1c2ccccc2CN1CCSC(=S)N1CCOCC1,i,i,?,?,i,i
CCCN(CCC)CCNC(=O)c1cc(-c2ccc(Br)s2)nc2ccccc12,nt,?,nt,nt,18µM,nt
Cc1cc(C)n2nc(SCc3c(F)cccc3Cl)nc2n1,i,26µM,?,i,?,i
COc1ccc2c(=O)c(OC)c(-c3ccccc3)oc2c1,i,7.3µM,nt,nt,?,i
C=CC[C@@H](CC(=O)N(CCO)Cc1ccccc1)C(=O)N[C@@H](COC(=O)[C@@H](CC=C)Cc1ccc(F)cc1)Cc1c[nH]c2ccccc12,nt,16µM,18µM,-52,?,nt
COc1cccc(NC(=O)CN(C)C(=O)c2ccc(Cl)c(S(=O)(=O)N3CCCCCC3)c2)c1,nt,14.6µM,?,i,?,nt
O=C(COC(=O)CNS(=O)(=O)c1ccc(Cl)cc1)NC1CCCCC1,nt,?,i,i,i,nt
Cc1cccc2sc(N3CCN(C(=O)c4cccs4)CC3)nc12,nt,i,i,-77.6,i,nt
C/C(=N/O)c1ccc2c(c1)OCCOCCOc1cc(/C(C)=N/O)ccc1OCCOCCO2,i,16.4µM,?,i,?,?
COc1cc(SC#N)ccc1N=Cc1c(C)[nH]n(-c2ccc(C)cc2C)c1=O,?,15µM,nt,-97,21µM,?
O=C(C1CCN(S(=O)(=O)c2ccccc2)CC1)N1CCCCCC1,i,i,i,i,i,i
O=C(c1ccc(COc2ccc(Br)cc2)o1)N1N=C(C(F)F)CC1(O)C(F)F (stereo not given),i,?,i,?,?,?
COC(=O)CN1C(=S)N(c2ccc(Cl)cc2)C(=O)C1CC(=O)Nc1ccc(F)cc1 (stereo not given),?,?,i,i,?,i
COc1ccc(CNC(=O)CCC(=O)N2CC3CCCN3c3ccccc32)cc1 (stereo not given),nt,20.6µM,nt,nt,11.6µM,nt
COc1ccc(C)cc1NC(=O)c1ccc2c(c1)CCN2S(=O)(=O)c1ccc(Cl)cc1,nt,i,nt,nt,i,nt
Nc1nc2ccccc2n1C(=O)c1ccco1,11µM,i,?,i,?,?
COc1ccc(S(=O)(=O)N2CCC(C(=O)NCCC(=O)NCc3ccccn3)CC2)cc1,nt,i,nt,i,i,nt
CC(=O)N1c2ccc(S(=O)(=O)N3CCC(C(=O)Nc4cccc(C(F)(F)F)c4)CC3)cc2CC1C (stereo not given),i,?,i,i,16µM,?
COc1cc(/C=C2\NC(=S)N(C)C2=O)ccc1OCc1ccccc1F,11.2µM,i,i,i,i,?
O=C(NC(C(=O)N/N=C/c1ccccc1)c1n[nH]c(=O)c2ccccc12)c1ccccc1 (stereo not given),i,i,i,i,i,i
Cc1ccccc1OCC(=O)Nc1ccc2c(c1)Cc1ccccc1-2,i,i,i,i,i,?
CC(C)C(=O)Nc1ccc(-c2nc3cccnc3o2)cc1,i,i,?,i,i,?
CCN1CCN(Cc2nc3cc(NC(=O)c4cc(OC)c(OC)c(OC)c4)ccc3n2CC)CC1,nt,i,nt,nt,i,nt
SMILES,RORg inh,DT40 TDP1 no CPT,ELG1 repair inh,IL-1B inflam inh,DT40 TDP1 CPT,Gal4-VP16 FLuc
CN(C(=S)Nc1ccc(Oc2ccccc2)cc1)C1CCCCC1,i[10 µM],26µM,?,-100,?,?
COc1ccc(-c2csc(NC(=S)NC(=O)c3cccs3)n2)cc1Br,4.47µM,?,i,i,?,11.2µM
CC(=O)N1CCCC1c1nc2ccccc2n1Cc1ccccc1Cl (stereo not given),nt,18µM,nt,nt,?,nt
CC(C)NC(=O)CSc1nc2ccccc2n1CC(=O)N(C(C)C)C(C)C,?,i,i,i,?,i[10 µM]
CC1CN(C(=O)c2cc(-c3ccc(Cl)s3)nc3ccccc23)CC(C)O1 (stereo not given),nt,16µM,i,-53,?,nt
COc1ccc(C2c3ccc(O)cc3Oc3ncn(CCN4CCOCC4)c(=N)c32)cc1 (stereo not given),i,i,i,?,?,i
